“And” between values parts separate entries of the source, which are not always exact repeats. Identical values can stand only once. About 2,000 (36%) of roughly 5,500 compounds were called active. Inconclusive results (about 18%) are left out. Rule as the data show it: active = normalized growth mostly below about 0.91 (no sharp cut-off); inconclusive = no clear call, values can overlap the other calls; inactive = mostly above about 0.92. The list shows a part of the results.
Assay: chemical genetic growth profiling, strain panel (AID 1159580);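 also: tested at 20 µM; growth read once vehicle control cultures reached saturation at 30 °C; 1 = growth at the plate median or of vehicle wells; lower values mean less growth of the strain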
Conditions: S. cerevisiae deletion strains, growth OD

Measured: normalized growth

C#CC1(O)CCC2C3CCC4=CC(=O)CCC4(C)C3CCC21C (stereo unspecified)
inactive: locus YAL021C, strain ccr4, hits give low values 0.973 | locus YAL026C, strain drs2, hits give low values 0.982 | locus YAL030W, strain snc1, hits give low values 0.995 | locus YBL061C, strain skt5, hits give low values 0.96 | locus YBR009C, strain hhf1, hits give low values 0.979 | locus YBR021W, strain FUR4, hits give low values 0.985 | locus YBR023C, strain chs3, hits give low values 0.981 | locus YBR171W, strain sec66, hits give low values 0.981 | locus YBR229C, strain ROT2, hits give low values 0.985 | locus YBR231C, strain swc5, hits give low values 0.977 | locus YBR279W, strain paf1, hits give low values 0.985 | locus YCL011C, strain gbp2, hits give low values 0.994 | locus YCL016C, strain dcc1, hits give low values 0.968 | locus YCL029C, strain bik1, hits give low values 0.984 | locus YCL069W, strain vba3, hits give low values 1 | locus YCR088W, strain abp1, hits give low values 0.992 | locus YDL005C, strain med2, hits give low values 0.976 | locus YDL035C, strain GPR1, hits give low values 0.981 | locus YDL040C, strain nat1, hits give low values 0.97 | locus YDL074C, strain BRE1, hits give low values 1.01 | locus YDL101C, strain DUN1, hits give low values 0.979 | locus YDL185W, strain tfp1, hits give low values 0.981 | locus YDL192W, strain arf1, hits give low values 0.98 | locus YDR001C, strain nth1, hits give low values 0.977 | locus YDR069C, strain doa4, hits give low values 0.933 | locus YDR101C, strain arx1, hits give low values 1.02 | locus YDR159W, strain sac3, hits give low values 0.937 | locus YDR162C, strain NBP2, hits give low values 0.971 | locus YDR195W, strain ref2 0.975 | locus YDR297W, strain sur2, hits give low values 0.98 | locus YDR318W, strain mcm21, hits give low values 0.97 | locus YDR334W, strain swr1, hits give low values 0.954 | locus YDR335W, strain msn5, hits give low values 0.981 | locus YDR388W, hits give low values 0.976 | locus YDR392W, strain spt3, hits give low values 0.918 | locus YDR502C, strain sam2, hits give low values 0.985 | locus YEL003W, strain gim4, hits give low values 0.976 | locus YEL037C, strain rad23, hits give low values 0.969 | locus YEL061C, strain CIN8 (second series), hits give low values 0.965 | locus YEL061C, strain CIN8, hits give low values 0.996 | locus YER015W, strain faa2, hits give low values 0.992 | locus YER016W, strain bim1, hits give low values 0.996 | locus YER110C, hits give low values 0.968 | locus YER111C, strain swi4, hits give low values 0.99 | locus YER155C, strain BEM2 (second series), hits give low values 1.02 | locus YER155C, strain BEM2, hits give low values 0.982 | locus YER167W, strain BCK2, hits give low values 0.994 | locus YFR010W, strain ubp6, hits give low values 0.995 | locus YGL078C, strain dbp3, hits give low values 0.95 | locus YGL086W, strain mad1, hits give low values 1.01 | locus YGL167C, strain pmr1, hits give low values 0.976 | locus YGL173C, strain kem1, hits give low values 0.986 | locus YGL227W, strain vid30, hits give low values 0.983 | locus YGL240W, strain doc1, hits give low values 0.987 | locus YGL248W, strain PDE1, hits give low values 0.99 | locus YGL253W, strain hxk2, hits give low values 0.978 | locus YGR135W, strain pre9, hits give low values 0.947 | locus YGR252W, strain gcn5, hits give low values 0.956 | locus YHR013C, strain ard1, hits give low values 0.994 | locus YHR027C, strain rpn1, hits give low values 0.948 | locus YHR030C, strain SLT2, hits give low values 0.998 and 1 | locus YHR079C, strain IRE1 (second series), hits give low values 0.983 | locus YHR079C, strain IRE1, hits give low values 1 | locus YHR094C, strain hxt1, hits give low values 0.968 | locus YHR129C, strain ARP1, hits give low values 0.999 | locus YHR142W, strain chs7, hits give low values 0.98 | locus YHR200W, strain rpn10, hits give low values 0.986 | locus YIL066C, strain RNR3, hits give low values 0.989 | locus YIL073C, strain SPO22, hits give low values 0.933 | locus YIL125W, strain kgd1, hits give low values 0.978 | locus YIR030C, strain dcg1, hits give low values 0.984 | locus YJL092W, strain hpr5, hits give low values 0.977 | locus YJL095W, strain BCK1 (second series), hits give low values 0.981 | locus YJL095W, strain BCK1, hits give low values 0.981 and 1.01 | locus YJL115W, strain asf1, hits give low values 0.954 | locus YJL129C, strain trk1, hits give low values 0.97 | locus YJL134W, strain LCB3, hits give low values 0.983 | locus YJL154C, strain vps35, hits give low values 0.972 | locus YJL164C, strain tpk1, hits give low values 0.978 | locus YJL166W, strain qcr8, hits give low values 0.983 | locus YJL168C, strain set2, hits give low values 0.977 | locus YJL187C, strain SWE1 (second series), hits give low values 1.01 | locus YJR043C, strain POL32, hits give low values 1.03 | locus YJR066W, strain TOR1, hits give low values 0.957 | locus YJR075W, strain HOC1, hits give low values 1
active: locus YDR137W, strain rgp1, hits give low values 1.19 [resistant]

From PubChem BioAssay AID1159580 (chemical genetic matrix, 2015)
